Measured values reported in PubChem BioAssay (NCATS).
Records with an inconclusive call do not appear. Activity calls are given as the source filed them. Unless noted, the call rests on the fitted dose curve; in most records, active means well fitted cell-killing curve with a large enough effect; inconclusive means small, poorly fitted or top-dose-only effect; inactive means flat fitted curve, though single readings scatter.

Legend:
[1] = Cell Viability - LYMP2-025 (AID 976);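 further: series mostly up to about 92 µM; plate controls were DMSO only for no effect and tetraoctylammonium bromide control for full effect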
Outline: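 CellTiter-Glo luminescence (cellular ATP) after 24 h compound exposure at 37 C; LYMP2-025 human lymphoblastoid cells, 2500/well, complete medium. Tetraoctylammonium bromide positive control. AC50 by Hill equation fit of qHTS concentration-response.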

[2] = Cell Viability - LYMP2-002 (AID 977);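 further: series mostly up to about 92 µM; plate controls were DMSO only for no effect and 92 µM tetraoctylammonium bromide for full effect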
Outline: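 Human lymphoblastoid cells, 2500/well, complete medium; 5 h 37 C settle; compound 24 h 37 C; CellTiter-Glo, 30 min RT; luminescence. Decrease in ATP = cytotoxicity; AC50 via Hill equation.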

[3] = Cell Viability - LYMP2-006 (AID 978);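 further: series mostly up to about 92 µM; cells exposed to compound for 24 hours; on the % scale 0 is the no-effect control and ±100 the full control effect; nearly all actives have a fitted effect of over 60% in size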
Outline: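 Concentration-dependent loss of intracellular ATP in a human lymphoblastoid line after 24 hr treatment at 37 C was measured by CellTiter-Glo luminescence, with AC50 values obtained from standard Hill-equation modelling.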

[4] = Cell Viability - LYMP2-007 (AID 979);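 further: cells exposed to compound for 24 h before reading; 0% = DMSO only and the negative end = 92 µM tetraoctylammonium bromide; nearly all actives have a fitted effect of over 60% in size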
Outline: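 qHTS cytotoxicity: 2500 cells/well, 5 hr 37 C settle, compound 24 hr 37 C, CellTiter-Glo 30 min RT, luminescence. Decrease in ATP = toxicity. AC50 by standard Hill equation; tetraoctylammonium bromide positive control.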

[5] = Cell Viability - LYMP2-008 (AID 980); further: on the % scale 0 is the no-effect control and ±100 the full control effect; nearly all actives have a fitted effect of over 60% in size
Outline: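 Luminescent ATP read-out (CellTiter-Glo, 30 min RT) after 24 hr compound exposure at 37 C of human lymphoblastoid cells in complete medium. Decrease in ATP taken as cytotoxicity; AC50 derived by standard Hill fit of qHTS concentration-response data.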

[6] = Cell Viability - LYMP2-010 (AID 981);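 further: cells exposed to compound for 24 hours at 37 °C; on the % scale 0 is the no-effect control and ±100 the full control effect; nearly all actives have a fitted effect of over 55% in size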
Outline: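 qHTS cytotoxicity, 1536-well: 2500 cells/well, 5 hr settle, 24 hr compound at 37 C, CellTiter-Glo 30 min RT, luminescence read. Decrease in ATP = toxicity; AC50 via standard Hill equation. Positive control tetraoctylammonium bromide.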

[7] = Cell Viability - LYMP2-012 (AID 982);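 further: cellular ATP by luciferase luminescence where a drop means cytotoxicity; cells exposed to compound for one day before reading; 0% = DMSO only and full loss = 92 µM tetraoctylammonium bromide; nearly all actives have a fitted effect of over 55% in size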
[8] = Cell Viability - LYMP2-014 (AID 983);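 further: series mostly up to about 92 µM; plate controls were DMSO only for no effect and 92 µM tetraoctylammonium bromide for full effect; nearly all actives have a fitted effect of over 50% in size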
Outline: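 2500 cells/well, 5 hr 37 C; cpd 24 hr 37 C, complete medium; CellTiter-Glo 30 min RT, luminescence; ATP loss = toxicity; AC50 via Hill eqn; tetraoctylammonium bromide positive control.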

[9] = Cell Viability - LYMP2-016 (AID 984);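 further: cells exposed to compound for 24 hours at 37 °C; on the % scale 0 is the no-effect control and ±100 the full control effect; nearly all actives have a fitted effect of over 55% in size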
Outline: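 Acute toxicity in a Coriell human lymphoblastoid line is scored as loss of intracellular ATP over 24 h of treatment in complete medium. CellTiter-Glo signal is fitted across concentrations with the Hill equation to give AC50.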

[10] = Cell Viability - LYMP2-018 (AID 985);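 further: plate controls were DMSO only for no effect and tetraoctylammonium bromide at 92 µM for full effect; nearly all actives have a fitted effect of over 50% in size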
Outline: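 2500 cells/well; 5 hr 37 C; cmpd 24 hr 37 C, complete medium; CellTiter-Glo 30 min RT; luminescence. Tetraoctylammonium bromide positive control. AC50 via Hill fit.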

[11] = Cell Viability - LYMP2-020 (AID 986);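 further: series mostly up to about 92 µM; plate controls were DMSO only for no effect and tetraoctylammonium bromide at 92 µM for full effect; nearly all actives have a fitted effect of over 55% in size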
Outline: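 qHTS, 2500 cells/well; 5 hr then 24 hr compound exposure, 37 C; CellTiter-Glo luminescence after 30 min RT; ATP decrease taken as cytotoxicity; AC50 via Hill equation; tetraoctylammonium bromide positive control.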

[12] = Cell Viability - LYMP2-022 (AID 987)
Outline: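 Luminescent ATP read-out (CellTiter-Glo, 30 min, RT) after 24 hr, 37 C compound exposure of 2500 human lymphoblastoid cells/well in complete medium. Cytotoxicity taken as concentration-dependent ATP loss; AC50 from standard Hill equation.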

[13] = Cell Viability - LYMP2-024 (AID 988);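 further: plate controls were DMSO only for no effect and 92 µM tetraoctylammonium bromide for full effect; nearly all actives have a fitted effect of over 60% in size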
Outline: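 ATP-based luminescence (CellTiter-Glo, 30 min RT) after 24 h compound exposure at 37 C of 2500 lymphoblastoid cells/well; decrease in ATP taken as cytotoxicity. qHTS concentration-response fitted to standard Hill equation for AC50.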

[14] = Cell Viability - LYMP2-026 (AID 989); further: on the % scale 0 is the no-effect control and ±100 the full control effect; nearly all actives have a fitted effect of over 50% in size
Outline: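 qHTS cytotoxicity: 2500 cells/well, 5 hr 37 C, compound 24 hr 37 C, CellTiter-Glo 30 min RT, luminescence. Tetraoctylammonium bromide positive control. AC50 via standard Hill fit.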

[15] = Cell Viability - LYMP1-002 - Assay at 24 hr (AID 993); further: on the % scale 0 is the no-effect control and ±100 the full control effect
Outline: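 CellTiter-Glo luminescence (intracellular ATP) after 24 h compound exposure, 37 C, in LYMP1-002 human lymphoblastoid cells; decreased ATP taken as cytotoxicity. AC50 from standard Hill fit of concentration-response curves.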

[16] = Cell Viability - LYMP1-002 - Assay at 40 hr (AID 994)
Outline: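 qHTS cytotoxicity; 2500 cells/well, 5 hr 37 C settle, compound 40 hr 37 C. CellTiter-Glo, 30 min RT, luminescence (ATP). Concentration-response, Hill fit → AC50. Pos. ctrl tetraoctylammonium bromide.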

[17] = qHTS Assay for Identification of Small Molecule Inducers of Hypoxia Response (AID 2120; active means well fitted curve in the direction sought with a large enough effect in the signal ratio, with a control signal flat, not every such curve was filed as active; the % refers to the signal ratio; further: 0% is about no effect)
Outline: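 Read-out: CCF4 FRET emission ratio 460nm/530nm (excitation 405nm), converted to %Activity, with AC50 fitted across a compound titration. ME-180 cells carried an HRE-driven beta-lactamase reporter; compound exposure 17 h, 37 degrees C.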

[18] = target: Estrogen receptor (Homo sapiens) (UniProt P03372); test: qHTS assay for small molecule antagonists of estrogen receptor alpha signaling (AID 588513; active means well fitted curve in the direction sought with a large enough effect in the signal ratio, with a control signal flat, not every such curve was filed as active; the % refers to the signal ratio; further: on the % scale 0 is the no-effect control and ±100 the full control effect)
Outline: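 Cells were plated at 5000/well and incubated 4 h at 37 C. Compounds were added as 1:2 dilution series, duplicates. 17-beta-estradiol (0.5nM final) was added for 18 h before CCF4 detection.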

[19] = target: Estrogen receptor (Homo sapiens) (UniProt P03372); test: qHTS assay for small molecule agonists of estrogen receptor alpha signaling (AID 588514; calls by dose curve;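 further: 0% = vehicle only and 100% = reference agonist; nearly all actives have a fitted effect of over 70% in size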)
Outline: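 Read-out: CCF4 fluorescence from a beta-lactamase reporter in ER-alpha-UAS-bla HEK 293 cells after 18 hrs of compound exposure at 37 C. Normalized to 20 nM 17-beta-estradiol (100%) and DMSO (0%).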

[20] = target: Androgen receptor (Homo sapiens) (UniProt P10275); test: qHTS assay for small molecule agonists of androgen receptor signaling (AID 588515; active means well fitted curve in the direction sought with a large enough effect in the signal ratio, with a control signal flat; the % refers to the signal ratio; further: on the % scale 0 is the no-effect control and ±100 the full control effect); settings: AR-UAS-bla HEK293, beta-lactamase ratio, agonist 16 h; stronger effect = higher value
Outline: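 Stimulation of an AR-responsive β-lactamase reporter in GripTite HEK293 cells was measured after 16 h compound exposure at 37 °C, via CCF4 fluorescence after 2 h RT. EC50 from Hill fits, normalized to R1881 at 30 nM.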

Sequence of Estrogen receptor (Homo sapiens) (P03372 whole entry, looked up): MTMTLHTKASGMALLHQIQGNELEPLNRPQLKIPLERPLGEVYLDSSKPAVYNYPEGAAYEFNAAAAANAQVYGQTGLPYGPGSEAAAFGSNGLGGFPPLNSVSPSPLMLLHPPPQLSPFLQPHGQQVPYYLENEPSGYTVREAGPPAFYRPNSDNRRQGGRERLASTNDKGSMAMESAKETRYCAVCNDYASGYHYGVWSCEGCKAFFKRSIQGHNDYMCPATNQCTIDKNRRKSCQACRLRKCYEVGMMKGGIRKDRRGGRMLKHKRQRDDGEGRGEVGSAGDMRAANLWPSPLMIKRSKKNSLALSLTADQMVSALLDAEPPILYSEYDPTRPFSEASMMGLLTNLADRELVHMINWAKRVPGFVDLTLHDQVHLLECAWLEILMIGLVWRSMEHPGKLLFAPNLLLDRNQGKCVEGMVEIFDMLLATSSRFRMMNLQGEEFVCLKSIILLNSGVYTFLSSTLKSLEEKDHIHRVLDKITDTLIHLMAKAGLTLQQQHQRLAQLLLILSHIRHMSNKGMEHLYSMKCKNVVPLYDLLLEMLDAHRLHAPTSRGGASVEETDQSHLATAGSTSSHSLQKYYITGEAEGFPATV
Sequence of Androgen receptor (Homo sapiens) (P10275 whole entry, looked up): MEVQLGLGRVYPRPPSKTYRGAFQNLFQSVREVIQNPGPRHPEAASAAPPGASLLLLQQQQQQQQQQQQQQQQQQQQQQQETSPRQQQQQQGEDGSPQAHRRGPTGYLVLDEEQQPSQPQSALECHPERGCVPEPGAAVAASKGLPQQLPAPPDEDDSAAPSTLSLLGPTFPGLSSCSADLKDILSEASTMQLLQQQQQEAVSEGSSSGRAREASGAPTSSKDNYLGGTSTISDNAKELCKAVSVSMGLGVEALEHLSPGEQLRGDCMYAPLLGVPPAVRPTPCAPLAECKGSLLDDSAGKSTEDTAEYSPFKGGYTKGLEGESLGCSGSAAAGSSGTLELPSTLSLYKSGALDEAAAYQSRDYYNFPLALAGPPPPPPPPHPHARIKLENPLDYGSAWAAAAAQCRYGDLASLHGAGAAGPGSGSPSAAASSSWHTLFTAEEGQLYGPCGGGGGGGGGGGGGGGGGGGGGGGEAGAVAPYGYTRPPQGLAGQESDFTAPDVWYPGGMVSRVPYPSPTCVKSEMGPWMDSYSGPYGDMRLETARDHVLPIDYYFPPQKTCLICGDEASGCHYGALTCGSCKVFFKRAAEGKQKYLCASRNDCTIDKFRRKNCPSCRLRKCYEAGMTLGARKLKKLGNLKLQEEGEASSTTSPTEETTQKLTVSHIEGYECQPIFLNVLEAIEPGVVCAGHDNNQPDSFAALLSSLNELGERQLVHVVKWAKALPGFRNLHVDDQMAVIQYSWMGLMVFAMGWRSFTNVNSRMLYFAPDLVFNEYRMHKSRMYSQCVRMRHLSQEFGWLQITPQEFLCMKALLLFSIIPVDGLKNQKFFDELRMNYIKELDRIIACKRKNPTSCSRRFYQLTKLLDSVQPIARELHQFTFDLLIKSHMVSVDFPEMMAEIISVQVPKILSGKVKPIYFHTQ

O=C(O)c1cccc(Cl)c1Cl
inactive: Potency [1] | Potency [2] | Potency [3] | Potency [4] | Potency [5] | Potency [6] | Potency [7] | Potency [8] | Potency [9] | Potency [10] | Potency [11] | Potency [12] | Potency [13] | outcome [14] | Potency [15] | Potency [16] | outcome [17] | outcome [18] | Potency [19]

CCOc1cccc(N)c1
inactive: Potency [1] | Potency [2] | Potency [3] | Potency [4] | Potency [5] | Potency [6] | Potency [7] | Potency [8] | Potency [9] | Potency [10] | Potency [11] | Potency [12] | Potency [13] | outcome [14] | Potency [15] | Potency [16] | outcome [17] | outcome [18] | Potency [19]

Cc1nc2ccc(Cl)cc2[nH]1
inactive: Potency [1] | Potency [2] | Potency [3] | Potency [4] | Potency [5] | Potency [6] | Potency [7] | Potency [8] | Potency [9] | Potency [10] | Potency [11] | Potency [12] | Potency [13] | outcome [14] | outcome [17] | outcome [18] | Potency [19]

CC(=O)Nc1ccc(N)cc1
inactive: Potency [2] | Potency [3] | Potency [4] | Potency [5] | Potency [6] | Potency [7] | Potency [9] | Potency [10] | Potency [11] | Potency [12] | Potency [13] | outcome [14] | Potency [15] | Potency [16] | outcome [17] | outcome [18] | Potency [19] | activation [20] -10.4%

COc1ccc(N=[N+]([O-])c2ccc(OC)cc2)cc1
inactive: Potency [1] | Potency [2] | Potency [3] | Potency [4] | Potency [5] | Potency [6] | Potency [7] | Potency [8] | Potency [9] | Potency [10] | Potency [11] | Potency [12] | Potency [13] | outcome [14] | Potency [15] | Potency [16] | outcome [17] | outcome [18] | Potency [19]

CC(C)(O)CCC(C)(C)O
inactive: Potency [2] | Potency [3] | Potency [4] | Potency [5] | Potency [6] | Potency [7] | Potency [8] | Potency [9] | Potency [10] | Potency [11] | Potency [12] | Potency [13] | outcome [14] | Potency [15] | Potency [16] | outcome [17] | outcome [18] | Potency [19] | activation [20] -1.56%

Cc1ccc2cccnc2c1
inactive: Potency [1] | Potency [2] | Potency [3] | Potency [4] | Potency [5] | Potency [6] | Potency [7] | Potency [8] | Potency [10] | Potency [11] | Potency [13] | outcome [14] | Potency [15] | Potency [16] | outcome [17] | outcome [18] | Potency [19] | activation [20] 14.8%

Cc1ccc(N(C)C)cc1
inactive: Potency [1] | Potency [2] | Potency [3] | Potency [4] | Potency [5] | Potency [7] | Potency [9] | Potency [10] | Potency [11] | Potency [12] | Potency [13] | outcome [14] | Potency [15] | Potency [16] | outcome [17] | outcome [18] | Potency [19] | activation [20] 15.4%

CC(=O)OCc1ccco1
inactive: Potency [1] | Potency [2] | Potency [3] | Potency [4] | Potency [5] | Potency [6] | Potency [7] | Potency [8] | Potency [9] | Potency [10] | Potency [11] | Potency [12] | Potency [13] | outcome [14] | Potency [15] | outcome [17] | outcome [18] | Potency [19]

c1ccc2c(c1)ccc1ncccc12
inactive: Potency [1] | Potency [2] | Potency [3] | Potency [4] | Potency [5] | Potency [7] | Potency [8] | Potency [9] | Potency [10] | Potency [11] | Potency [12] | Potency [13] | outcome [14] | Potency [15] | outcome [17] | outcome [18] | Potency [19] | activation [20] 7.08%

Cc1ccc(C)cc1
inactive: Potency [1] | Potency [2] | Potency [3] | Potency [4] | Potency [5] | Potency [6] | Potency [7] | Potency [9] | Potency [10] | Potency [11] | Potency [12] | Potency [13] | outcome [14] | Potency [15] | Potency [16] | outcome [17] | outcome [18] | Potency [19] | activation [20] 10.6%

CCCCCCCN
inactive: Potency [1] | Potency [2] | Potency [3] | Potency [4] | Potency [5] | Potency [6] | Potency [7] | Potency [8] | Potency [9] | Potency [10] | Potency [11] | Potency [12] | Potency [13] | outcome [14] | outcome [17] | outcome [18] | Potency [19]

C[C@@H]1CC2(OC3C[C@@]4(C)C5=CC[C@H]6C(C)(C)C(O[C@@H]7OC[C@@H](O)[C@H](O)[C@H]7O)CC[C@@]67C[C@@]57CC[C@]4(C)C31)OC(O)C1(C)OC21 (stereo not given in full)
inactive: Potency [1] | Potency [2] | Potency [3] | Potency [4] | Potency [5] | Potency [6] | Potency [7] | Potency [8] | Potency [10] | Potency [11] | Potency [12] | Potency [13] | outcome [14] | Potency [15] | Potency [16] | outcome [17] | outcome [18] | Potency [19] | activation [20] -11%

CC/C=C/C#N
inactive: Potency [1] | Potency [2] | Potency [3] | Potency [4] | Potency [5] | Potency [6] | Potency [7] | Potency [8] | Potency [9] | Potency [10] | Potency [11] | Potency [12] | Potency [13] | outcome [14] | Potency [15] | Potency [16] | outcome [17] | outcome [18] | Potency [19]

O=C1CCCCC1
inactive: Potency [2] | Potency [3] | Potency [4] | Potency [5] | Potency [6] | Potency [7] | Potency [8] | Potency [9] | Potency [10] | Potency [11] | Potency [12] | Potency [13] | outcome [14] | Potency [15] | Potency [16] | outcome [17] | outcome [18] | Potency [19] | activation [20] 14.6%

Nc1cccc(S(=O)(=O)O)c1
inactive: Potency [1] | Potency [2] | Potency [3] | Potency [4] | Potency [5] | Potency [6] | Potency [7] | Potency [8] | Potency [9] | Potency [11] | Potency [12] | Potency [13] | outcome [14] | Potency [15] | Potency [16] | outcome [17] | outcome [18] | Potency [19] | activation [20] 6.82%
